Laboratory results taken from PubChem BioAssay AID1159580 (chemical genetic matrix, 2015).
“And” between values parts separate entries of the source, which are not always exact repeats. Equal values may be shown once. About 2,000 (36%) of roughly 5,500 compounds were called active. Not shown: some 18% with an inconclusive outcome. Rule as the data show it: active = normalized growth mostly below about 0.91 (no sharp cut-off); inconclusive = no clear call, values can overlap the other calls; inactive = mostly above about 0.92. The list shows a part of the results.

Assay: chemical genetic growth profiling, strain panel (AID 1159580);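 also: tested at 20 µM; growth read once vehicle control cultures reached saturation at 30 °C; 1 = growth at the plate median or of vehicle wells; lower values mean less growth of the strain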
Conditions: growth OD

Measured: normalized growth

Cc1cc(N)c2ccccc2[n+]1CCCCCCCCCC[n+]1c(C)cc(N)c2ccccc21
active: S. cerevisiae deletion strains, locus YJL187C, strain SWE1, stronger effect = lower value 0.066 | S. cerevisiae deletion strains, locus YJR043C, strain POL32, stronger effect = lower value 0.0703 | S. cerevisiae deletion strains, locus YJR075W, strain HOC1, stronger effect = lower value 0.0707 and 0.0679 | S. cerevisiae deletion strains, locus YKL009W, strain mrt4, stronger effect = lower value 0.107 | S. cerevisiae deletion strains, locus YKL068W, stronger effect = lower value 0.0834 | S. cerevisiae deletion strains, locus YKL085W, strain MDH1 (second series), stronger effect = lower value 0.0842 | S. cerevisiae deletion strains, locus YKL085W, strain MDH1, stronger effect = lower value 0.0842 | S. cerevisiae deletion strains, locus YKL160W, strain elf1, stronger effect = lower value 0.0728 | S. cerevisiae deletion strains, locus YKL190W, strain CNB1, stronger effect = lower value 0.0496 | S. cerevisiae deletion strains, locus YKR001C, strain vps1, stronger effect = lower value 0.0684 | S. cerevisiae deletion strains, locus YKR026C, strain gcn3, stronger effect = lower value 0.0705 | S. cerevisiae deletion strains, locus YKR091W, strain srl3, stronger effect = lower value 0.0679 | S. cerevisiae deletion strains, locus YLL001W, strain dnm1, stronger effect = lower value 0.0644 | S. cerevisiae deletion strains, locus YLL026W, stronger effect = lower value 0.0616 | S. cerevisiae deletion strains, locus YLL041C, strain sdh2, stronger effect = lower value 0.0642 | S. cerevisiae deletion strains, locus YLR027C, strain aat2, stronger effect = lower value 0.0617 | S. cerevisiae deletion strains, locus YLR039C, strain RIC1, stronger effect = lower value 0.0806 | S. cerevisiae deletion strains, locus YLR058C, strain SHM2, stronger effect = lower value 0.0484 | S. cerevisiae deletion strains, locus YLR102C, strain apc9, stronger effect = lower value 0.0687 | S. cerevisiae deletion strains, locus YLR221C, strain rsa3, stronger effect = lower value 0.0648 | S. cerevisiae deletion strains, locus YLR258W, strain gsy2, stronger effect = lower value 0.0653 | S. cerevisiae deletion strains, locus YLR262C, strain YPT6 (second series), stronger effect = lower value 0.0835 | S. cerevisiae deletion strains, locus YLR262C, strain YPT6, stronger effect = lower value 0.107 | S. cerevisiae deletion strains, locus YLR268W, strain sec22, stronger effect = lower value 0.0712 | S. cerevisiae deletion strains, locus YLR320W, strain mms22, stronger effect = lower value 0.0855 | S. cerevisiae deletion strains, locus YLR330W, strain CHS5, stronger effect = lower value 0.0547 | S. cerevisiae deletion strains, locus YLR342W, strain FKS1 (second series), stronger effect = lower value 0.0723 | S. cerevisiae deletion strains, locus YLR342W, strain FKS1, stronger effect = lower value 0.0695 | S. cerevisiae deletion strains, locus YLR357W, strain rsc2, stronger effect = lower value 0.126 | S. cerevisiae deletion strains, locus YLR370C, strain arc18, stronger effect = lower value 0.0633 | S. cerevisiae deletion strains, locus YLR371W, strain rom2, stronger effect = lower value 0.0663 | S. cerevisiae deletion strains, locus YLR384C, strain iki3, stronger effect = lower value 0.0616 | S. cerevisiae deletion strains, locus YLR418C, strain cdc73, stronger effect = lower value 0.101 | S. cerevisiae deletion strains, locus YML016C, strain PPZ1, stronger effect = lower value 0.0475 | S. cerevisiae deletion strains, locus YML032C, strain rad52, stronger effect = lower value 0.0723 | S. cerevisiae deletion strains, locus YML120C, strain ndi1, stronger effect = lower value 0.0605 | S. cerevisiae deletion strains, locus YML124C, strain tub3, stronger effect = lower value 0.0637 | S. cerevisiae deletion strains, locus YMR058W, strain fet3, stronger effect = lower value 0.0627 | S. cerevisiae deletion strains, locus YMR078C, strain ctf18, stronger effect = lower value 0.0768 | S. cerevisiae deletion strains, locus YMR125W, strain sto1, stronger effect = lower value 0.0824 | S. cerevisiae deletion strains, locus YMR129W, stronger effect = lower value 0.069 | S. cerevisiae deletion strains, locus YMR205C, strain PFK2, stronger effect = lower value 0.0906 | S. cerevisiae deletion strains, locus YMR223W, strain ubp8, stronger effect = lower value 0.0681 | S. cerevisiae deletion strains, locus YMR231W, strain pep5, stronger effect = lower value 0.0782 | S. cerevisiae deletion strains, locus YMR263W, strain SAP30, stronger effect = lower value 0.0586 | S. cerevisiae deletion strains, locus YMR307W, strain GAS1, stronger effect = lower value 0.119 and 0.0541 | S. cerevisiae deletion strains, locus YNL067W, strain RPL9B, stronger effect = lower value 0.0529 | S. cerevisiae deletion strains, locus YNL071W, strain lat1, stronger effect = lower value 0.0636 | S. cerevisiae deletion strains, locus YNL128W, strain TEP1, stronger effect = lower value 0.0667 and 0.0791 | S. cerevisiae deletion strains, locus YNL153C, strain GIM3, stronger effect = lower value 0.0526 and 0.0904 | S. cerevisiae deletion strains, locus YNL175C, strain NOP13, stronger effect = lower value 0.0762 | S. cerevisiae deletion strains, locus YNL197C, strain WHI3, stronger effect = lower value 0.0722 | S. cerevisiae deletion strains, locus YNL209W, strain ssb2, stronger effect = lower value 0.0673 | S. cerevisiae deletion strains, locus YNL224C, strain SQS1, stronger effect = lower value 0.0723 | S. cerevisiae deletion strains, locus YNL233W, strain BNI4, stronger effect = lower value 0.0625 | S. cerevisiae deletion strains, locus YNL248C, strain rpa49, stronger effect = lower value 0.0815 | S. cerevisiae deletion strains, locus YNL250W, strain rad50, stronger effect = lower value 0.136 | S. cerevisiae deletion strains, locus YNL271C, strain bni1, stronger effect = lower value 0.0837 | S. cerevisiae deletion strains, locus YNL298W, strain CLA4, stronger effect = lower value 0.0752 | S. cerevisiae deletion strains, locus YNL307C, strain MCK1, stronger effect = lower value 0.0714 | S. cerevisiae deletion strains, locus YNL322C, strain KRE1 (second series), stronger effect = lower value 0.0698 | S. cerevisiae deletion strains, locus YNL322C, strain KRE1, stronger effect = lower value 0.0558 | S. cerevisiae deletion strains, locus YNR049C, strain mso1, stronger effect = lower value 0.0605 | S. cerevisiae deletion strains, locus YNR052C, strain pop2, stronger effect = lower value 0.0672 | S. cerevisiae deletion strains, locus YOL006C, strain TOP1, stronger effect = lower value 0.11 | S. cerevisiae deletion strains, locus YOL147C, strain pex11, stronger effect = lower value 0.0611 | S. cerevisiae deletion strains, locus YOR001W, strain rrp6, stronger effect = lower value 0.0775 | S. cerevisiae deletion strains, locus YOR061W, strain CKA2, stronger effect = lower value 0.0489 | S. cerevisiae deletion strains, locus YOR069W, strain VPS5, stronger effect = lower value 0.0494 | S. cerevisiae deletion strains, locus YOR070C, strain gyp1, stronger effect = lower value 0.0633 | S. cerevisiae deletion strains, locus YOR080W, strain dia2, stronger effect = lower value 0.0687 | S. cerevisiae deletion strains, locus YOR083W, strain WHI5 (second series), stronger effect = lower value 0.081 | S. cerevisiae deletion strains, locus YOR083W, strain WHI5, stronger effect = lower value 0.0703 | S. cerevisiae deletion strains, locus YOR106W, strain vam3, stronger effect = lower value 0.065 | S. cerevisiae deletion strains, locus YOR136W, strain idh2, stronger effect = lower value 0.0784 | S. cerevisiae deletion strains, locus YOR144C, strain elg1, stronger effect = lower value 0.0641 | S. cerevisiae deletion strains, locus YOR184W, strain ser1, stronger effect = lower value 0.0725 | S. cerevisiae deletion strains, locus YOR265W, strain rbl2, stronger effect = lower value 0.0616 | S. cerevisiae deletion strains, locus YOR270C, strain vph1, stronger effect = lower value 0.0961 | S. cerevisiae deletion strains, locus YOR290C, strain snf2, stronger effect = lower value 0.0714 | S. cerevisiae deletion strains, locus YOR316C, strain cot1, stronger effect = lower value 0.066 | S. cerevisiae deletion strains, locus YPL051W, strain arl3, stronger effect = lower value 0.0687 | S. cerevisiae deletion strains, locus YPL055C, strain LGE1, stronger effect = lower value 0.0706 and 0.0896 | S. cerevisiae deletion strains, locus YPL078C, strain atp4, stronger effect = lower value 0.0678 | S. cerevisiae deletion strains, locus YPL106C, strain sse1, stronger effect = lower value 0.111 | S. cerevisiae deletion strains, locus YPL240C, strain hsp82, stronger effect = lower value 0.0603 | S. cerevisiae deletion strains, locus YPL241C, strain CIN2, stronger effect = lower value 0.0524 and 0.0485 | S. cerevisiae deletion strains, locus YPR119W, strain clb2, stronger effect = lower value 0.0709 | S. cerevisiae deletion strains, locus YPR141C, strain kar3, stronger effect = lower value 0.0821 | S. cerevisiae deletion strains, locus YPR163C, strain tif3, stronger effect = lower value 0.0791 | S. cerevisiae deletion strains, locus YPR167C, strain met16, stronger effect = lower value 0.0671 | S. cerevisiae deletion strains, strain wtn01, stronger effect = lower value 0.0664 | S. cerevisiae strains, strain wild type, stronger effect = lower value 0.0519
